In PubChem BioAssay:
Where “and” joins values, the source holds several entries; their conditions need not be identical. Equal entries are not always repeated. Calls of active or inactive are those of the source.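 The calls were made as follows, unless noted: active = inhibition at or above 50% relative to wild type and mutant plate controls; inactive = inhibition below 50%.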

Legend:
[1] = inhibitors of TNFa-induced NFkB p65 translocation, primary screen, imaging, HUVEC, MLSMR starter and 10KST1 sets (AID 438;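 active = inhibition above 20% together with a positive visual image hit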;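 also: compound added about 3h40 before a 20 min TNFalpha stimulation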;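 as to inhibition: signal is the nuclear over cytoplasmic p65 intensity ratio per well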); conditions: HUVEC TNFa-induced p65 nuclear translocation; cell count: measured here: nuclei count (cytotoxicity indicator), at 2.08 µM; inhibition: at 2 µM, stronger effect = higher value, 0% TNFa-plus-vehicle, 100% no-TNFa wells
[2] = endothelial E-selectin expression blockers – imaging, HUVEC, immunofluorescence, MLSMR starter and 10KST1 sets, primary screen (AID 487;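 active = visually confirmed hit in the image check and inhibition above 20%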;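 as to inhibition: signal is fraction of cell area covered by stained E-selectin grains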;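 as to nuclei count: 100% = median nuclei count of all wells on the same plate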); conditions: HUVEC TNFalpha-induced E-selectin immunofluorescence imaging, at 2 µM; inhibition: stronger effect = higher value; nuclei count: measured here: cell number, toxicity
[3] = Primary imaging screen for DUSP6 inhibitors that restore phospho-Erk in transfected HeLa cells, chemical complementation (AID 609;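 active = compounds giving at least 50% inhibition in the cell-based MKP-3 phosphatase rescue imaging test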;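 as to inhibition: phospho-Erk level distribution per well compared with pooled transfected vehicle control wells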); conditions: HeLa MKP-3 transfected, phospho-Erk imaging KS statistic, at 10 µM, cells stimulated with TPA for 15 min
[4] = target: Dual specificity protein phosphatase 6 (Homo sapiens) (UniProt Q16828); assay: as above; conditions: HeLa MKP-3 transfected, phospho-Erk imaging KS statistic; at 10 µM; stronger effect = higher value; cells stimulated with TPA for 15 min
Dual specificity protein phosphatase 6 (Homo sapiens), sequence (Q16828 whole entry, looked up): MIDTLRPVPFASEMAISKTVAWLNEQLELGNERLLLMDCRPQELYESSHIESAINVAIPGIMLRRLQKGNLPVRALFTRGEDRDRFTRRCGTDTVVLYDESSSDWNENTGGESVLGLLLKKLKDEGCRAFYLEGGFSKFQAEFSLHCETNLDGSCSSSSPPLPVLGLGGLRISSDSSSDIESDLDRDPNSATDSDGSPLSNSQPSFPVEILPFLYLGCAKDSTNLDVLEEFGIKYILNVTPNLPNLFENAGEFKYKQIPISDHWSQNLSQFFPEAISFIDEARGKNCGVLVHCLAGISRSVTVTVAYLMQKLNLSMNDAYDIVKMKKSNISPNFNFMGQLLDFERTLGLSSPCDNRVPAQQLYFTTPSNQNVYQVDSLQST

[5] = target: Voltage-gated potassium channel subunit beta-2 (Rattus norvegicus) (UniProt P62483); assay: inhibitors of rat Kvbeta2 reductase activity – biochemical, NADPH fluorescence, primary screen (AID 622;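 active = fluorescence slope higher than the sample average by over 3 SD, cut at about -0.22 in these data, passing the limit was not always enough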;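 also: slope of raw intensity against log time taken from 70 to 1610 s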); conditions: recombinant KvBeta, 4-cyanobenzaldehyde reduction, at 10 µM, stronger effect = higher value
Voltage-gated potassium channel subunit beta-2 (Rattus norvegicus), sequence (P62483 whole entry, looked up): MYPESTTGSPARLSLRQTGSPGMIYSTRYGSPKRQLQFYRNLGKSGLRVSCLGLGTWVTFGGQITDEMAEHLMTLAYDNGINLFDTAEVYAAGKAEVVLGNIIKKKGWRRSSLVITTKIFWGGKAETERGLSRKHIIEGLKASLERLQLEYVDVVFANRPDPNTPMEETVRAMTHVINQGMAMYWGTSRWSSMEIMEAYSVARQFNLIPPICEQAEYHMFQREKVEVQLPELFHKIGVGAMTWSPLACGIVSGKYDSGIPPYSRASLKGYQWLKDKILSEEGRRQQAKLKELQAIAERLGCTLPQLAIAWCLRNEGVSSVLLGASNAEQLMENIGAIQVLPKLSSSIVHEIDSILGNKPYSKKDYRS

[6] = target: Voltage-gated potassium channel subunit beta-2 (Rattus norvegicus) (UniProt P62483); assay: enhancers of rat Kvbeta2 NADPH turnover – biochemical, NADPH fluorescence, primary screen (AID 623;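 active = NADPH fluorescence slope more negative than the mean of all samples by about 3 SD, 99.7% confidence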;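 also: fluorescence intensity change per second fitted from 20 to 320 s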); conditions: Recombinant KvBeta, NADPH fluorescence decrease slope, 10 min; at 10 µM; stronger effect = lower value
[7] = target: Alpha-2C adrenergic receptor (Homo sapiens) (UniProt P18825); assay: compounds altering alpha2C-coupled GIRK flux – cell-based, HEK293 alpha2C/GIRK1/2, thallium flux, primary screen (AID 624;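 active = fluorescence slope after compound addition differing from the mean of all screened samples at 99.7% confidence, in either direction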;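 also: slope of fluorescence ratio to pre-addition baseline per second over 15 to 24 s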); conditions: thallium flux BTC fluorescence, at 10 µM, actives lie on both sides
Alpha-2C adrenergic receptor (Homo sapiens), sequence (P18825 whole entry, looked up): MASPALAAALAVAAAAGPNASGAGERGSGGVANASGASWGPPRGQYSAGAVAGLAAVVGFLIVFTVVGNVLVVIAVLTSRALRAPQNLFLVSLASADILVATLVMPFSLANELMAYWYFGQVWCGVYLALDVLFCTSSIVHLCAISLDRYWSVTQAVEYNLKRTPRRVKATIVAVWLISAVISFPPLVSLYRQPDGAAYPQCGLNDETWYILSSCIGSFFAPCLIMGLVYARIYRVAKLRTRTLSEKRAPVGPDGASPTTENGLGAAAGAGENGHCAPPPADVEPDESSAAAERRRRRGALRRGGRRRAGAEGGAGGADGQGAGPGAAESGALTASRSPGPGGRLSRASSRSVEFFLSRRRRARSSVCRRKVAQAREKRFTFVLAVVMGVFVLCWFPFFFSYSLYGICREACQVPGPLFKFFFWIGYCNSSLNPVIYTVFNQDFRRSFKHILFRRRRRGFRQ

[8] = inhibitors of larval lipid processing in zebrafish, primary screen, whole organism, PED6 fluorescence, gall bladder and intestine (AID 686;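 active = a full or partial loss of lipid-probe fluorescence in the fish gall bladder, intestine or both, judged by eye; inactive = no fluorescence loss, or compound toxic to the fish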;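 also: larvae 5 to 7 days old with five fish per well; signal comes from phospholipase A2 cleavage of quenched PED6 carried via bile; overnight exposure to compound and PED6 before scoring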); conditions: Zebrafish larvae PED6 lipid processing, fluorescence scoring; screened at 20 µM (by protocol)
[9] = loss of swimming-algae plug formation – whole organism, Chlamydomonas reinhardtii, WT vs cilia-less mutant, absorbance, 96-well, primary screen (AID 463189); conditions: Chlamydomonas reinhardtii gravitaxis, OD600 absorbance, 2 days; at 10 µM; stronger effect = higher value;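 also: 0% = wild type cc124 cells in DMSO and 100% = ciliumless bld1 mutant cells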
[10] = target: Muscarinic acetylcholine receptor M4 (Homo sapiens) (UniProt P08173); assay: M4-linked GIRK flux change, two-sided – cell-based, HEK293 M4/GIRK, thallium flux, BTC-AM, M4 allosteric agonist project, primary screen (AID 625;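 active = fluorescence slope after compound addition differing from the mean of all tested samples at 99.7% confidence, mostly higher but some lower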;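 also: thallium influx through GIRK channels coupled to M4 in HEK293 cells with BTC-AM dye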); conditions: at 10 µM, actives lie on both sides
Muscarinic acetylcholine receptor M4 (Homo sapiens), sequence (P08173 whole entry, looked up): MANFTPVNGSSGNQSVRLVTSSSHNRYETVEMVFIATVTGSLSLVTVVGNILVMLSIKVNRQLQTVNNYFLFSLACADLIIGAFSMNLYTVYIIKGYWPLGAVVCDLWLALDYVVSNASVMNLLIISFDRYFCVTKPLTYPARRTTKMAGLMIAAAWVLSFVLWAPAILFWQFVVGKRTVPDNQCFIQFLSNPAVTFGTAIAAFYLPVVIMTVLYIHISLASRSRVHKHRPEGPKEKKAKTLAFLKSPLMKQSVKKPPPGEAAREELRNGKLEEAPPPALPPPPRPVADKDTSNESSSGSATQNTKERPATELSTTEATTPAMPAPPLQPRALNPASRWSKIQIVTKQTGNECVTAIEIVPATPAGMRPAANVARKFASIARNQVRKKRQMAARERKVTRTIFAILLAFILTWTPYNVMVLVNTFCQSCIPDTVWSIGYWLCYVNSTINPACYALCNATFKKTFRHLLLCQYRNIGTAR

[11] = reduction of polyQ htt aggregates in cells – imaging, exon1htt(103Q)mCFP cells, high-content imaging, primary screen (AID 483;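 active = visual image review flags a hit and inhibition of aggregation exceeds 20%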;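 also: compound exposure lasted 3 days before fixation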;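 as to nuclei count: percent of the per-plate median nuclei count of sample wells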); conditions: exon1htt(103Q)mCFP cell line, aggregate imaging, at 2 µM; inhibition of aggregation: stronger effect = higher value; nuclei count: measured here: cell count, toxicity
[12] = blockers of RIG-like receptor reporter activation – cell-based, Sendai virus stimulus, luciferase, 10K MLSCN set, TLR/RLR signaling modifier project, primary screen (AID 602276;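 active = inhibition at or above 50% at 10 µM; inactive = inhibition below 50%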;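 also: firefly luciferase from ISG56 promoter only with Renilla not read in this screen; 0% = Sendai virus plus DMSO and 100% = medium plus DMSO without virus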); conditions: HEK293 RL24 IRF3 luciferase reporter, at 10 µM, stronger effect = higher value
[13] = TLR3 IRF3 reporter activation blockers – cell-based, poly I:C stimulus, luciferase, 10K MLSCN set, primary screen (AID 602277;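 active = inhibition of the reporter signal at or above 50%; inactive = inhibition below 50%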); conditions: HEK293-TLR3 RL24 IRF3 luciferase reporter, at 10 µM, stronger effect = higher value
[14] = measured here: cell density z-score
[15] = measured here: nuclear c-Myc green intensity z-score
[16] = measured here: nuclear pErk red intensity z-score, stronger effect = higher value

Row | SMILES | cell count [1] | inhibition [1] | inhibition [2] | nuclei count [2] [%] | z-score [3, 14] | z-score [3, 15] | z-score [3, 16] | inhibition [4] | fluorescence slope [5] | NADPH fluorescence slope [6] | slope [7] | outcome [8] | inhibition [9] | fluorescence slope [10] | inhibition of aggregation [11] | nuclei count [11] [%] | inhibition [12] | inhibition [13]
1 | CC1(C)Cc2c(C#N)c(NCC3CCCO3)nc(-c3ccco3)c2CO1 (stereo not drawn) | 508 | -1.3% (inactive) | -83% (inactive) | 123 | -1.04 | 1.4 | -1.27 | 11.9% (inactive) | -0.337 (inactive) | 1e-05 (inactive) | 0.00551 (inactive) | inactive | 1.27% (inactive) |  |  |  |  | 
2 | Cc1cc(C)nc(NC2=NCC(=O)N2c2cccc(Cl)c2)n1 | 581 | -4.9% (inactive) | -200% (inactive) | 141 | 1.05 | 1.03 | -2.43 | 15.9% (inactive) | -0.517 (inactive) | -4.2e-05 (inactive) | 0.00561 (inactive) | inactive | -3.6% (inactive) |  |  |  |  | 
3 | COc1ccc(-c2nnc3sc(-c4ccccc4OC)nn23)cc1 | 615 | -8.4% (inactive) | -30.4% (inactive) | 153 | 0.537 | -0.23 | -1.1 | -11.5% (inactive) | -0.413 (inactive) | -4.4e-05 (inactive) | 0.00877 (inactive) | inactive | 12.7% (inactive) |  |  |  |  | 
4 | CCOC(=O)c1ccccc1OCc1cc(/C=N/n2cncn2)ccc1OC | 430 | -16.8% (inactive) | -87.5% (inactive) | 169 | 0.277 | 0.212 | -0.384 | -2.29% (inactive) | -0.358 (inactive) | 1.8e-05 (inactive) | 0.00447 (inactive) | inactive | -0.944% (inactive) |  |  |  |  | 
5 | O=C(Nc1nc(=O)c2ccccc2s1)c1ccccc1 | 647 | 5.5% (inactive) | -58.7% (inactive) | 158 | 0.159 | -0.389 | 0.0783 | 9.61% (inactive) | -0.505 (inactive) | -4.5e-05 (inactive) | 0.00905 (active) | inactive | 13.1% (inactive) |  |  |  |  | 
6 | CCCOc1cc(CN2CCCCC2)cc(C(C)=O)c1 | 662 | -7.2% (inactive) | -40.5% (inactive) | 182 | 0.934 | -0.767 | 0.549 | 15.1% (inactive) | -0.493 (inactive) | -6.5e-05 (inactive) | 0.00496 (inactive) | inactive | 3.11% (inactive) |  |  |  |  | 
7 | Cc1cc(C)c(C#N)c(SCC(=O)N2CCN(Cc3ccccc3)CC2)n1 | 660 | -29% (inactive) | -68.1% (inactive) | 173 | -1.99 | 0.41 | 1.64 | -7.28% (inactive) | -0.419 (inactive) | -3.2e-05 (inactive) | 0.00644 (inactive) | inactive | 8.58% (inactive) |  |  |  |  | 
8 | CCOc1ccc(C2C(C#N)=C(N)SC(N)=C2C#N)cc1OC | 654 | -21.3% (inactive) | 22.8% (inactive) | 177 | 0.539 | -1.2 | 0.0794 | -3.95% (inactive) | -0.291 (inactive) | -3e-05 (inactive) | 0.00675 (inactive) | inactive | 5.29% (inactive) |  |  |  |  | 
9 | CCCCCCn1c(SCCN2CCOCC2)nc2c1c(=O)[nH]c(=O)n2C | 534 | -16.2% (inactive) | -9.8% (inactive) | 139 | 0.497 | 0.889 | 0.83 | 13.4% (inactive) | -0.409 (inactive) | -4.3e-05 (inactive) |  | inactive | 27.5% (inactive) | 0.00545 (inactive) |  |  |  | 
10 | CCN1CCc2c(C#N)c(N3CCOCC3)nc(NCCO)c2C1 | 566 | -9.7% (inactive) | -122% (inactive) | 151 | 1.19 | -1.68 | -1.24 | -9.53% (inactive) | -0.456 (inactive) | -9.7e-05 (inactive) |  | inactive | -3.77% (inactive) | 0.0043 (inactive) |  |  |  | 
11 | CCOC(=O)C1/C(=N\O)CC(C)(O)C(C(=O)OCC)C1c1ccc(OC)c(OC)c1 (stereo not drawn) | 573 | -0.9% (inactive) | -36% (inactive) | 149 | 0.422 | -0.512 | -0.582 | 1.98% (inactive) | -0.416 (inactive) | -5.9e-05 (inactive) |  | inactive | 1.71% (inactive) | 0.0045 (inactive) |  |  |  | 
12 | CCN1CCc2c(C#N)c(NCc3ccccc3)nc(NCCO)c2C1 | 534 | -12% (inactive) | -113% (inactive) | 151 | 0.614 | -1.73 | -1.03 | -5.81% (inactive) | -0.398 (inactive) | -3.2e-05 (inactive) |  | inactive | -0.503% (inactive) | 0.00361 (inactive) |  |  |  | 
13 | CC1(C)Cc2c(c(-c3ccccc3)[nH]c(=O)c2C#N)CS1 | 499 | -15.7% (inactive) | -47.8% (inactive) | 131 | 1.65 | -1.74 | -0.608 | 14.7% (inactive) | -0.426 (inactive) | -2.8e-05 (inactive) |  | inactive | -6.24% (inactive) | 0.0044 (inactive) |  |  |  | 
14 | CCOC(=O)C1(c2nc(N)cs2)COC(=O)C1 (stereo not drawn) | 529 | -7.1% (inactive) | 15.9% (inactive) | 110 | 1.01 | 1.47 | -1.03 | 16% (inactive) | -0.497 (inactive) | -5e-05 (inactive) |  | inactive | -13.2% (inactive) | 0.00548 (inactive) |  |  |  | 
15 | CCCc1nc(NC2CCCCC2)c(C#N)c2c1COC(C)(C)C2 | 517 | -11.1% (inactive) | -55.9% (inactive) | 114 | -0.306 | -0.0962 | -0.825 | -3.95% (inactive) | -0.492 (inactive) | -6.5e-05 (inactive) |  | inactive | -12.9% (inactive) | 0.00613 (inactive) |  |  |  | 
16 | Nc1nnc(CSc2ccc(Cl)cc2)s1 | 605 | -14% (inactive) | 33.5% (inactive) | 171 | 0.155 | -0.0933 | -0.139 | -7.86% (inactive) | -0.369 (inactive) | -4.8e-05 (inactive) | 0.00734 (inactive) | inactive | 6.7% (inactive) |  |  |  |  | 
17 | CCC(NC(=O)Nc1ccc(O)cc1)(C(F)(F)F)C(F)(F)F | 709 | -9.4% (inactive) | 18.3% (inactive) | 156 | -0.865 | 0.673 | 0.754 | -3.95% (inactive) | -0.448 (inactive) | -3.4e-05 (inactive) |  | inactive | 2.89% (inactive) | 0.00524 (inactive) |  |  |  | 
18 | CCOC(=O)c1c(C)[nH]c(/C(C)=N/O)c1C | 668 | -10.2% (inactive) | -400% (inactive) | 161 | -0.0773 | -1.42 | -0.664 | 1.12% (inactive) | -0.526 (inactive) | -3.4e-05 (inactive) |  | inactive | 87.2% (active) | 0.00562 (inactive) |  |  |  | 
19 | CC(C)(C)c1nnc2sc(SCC(=O)c3ccccc3)nn2c1=O | 619 | 3.4% (inactive) | -55% (inactive) | 105 | -1.21 | -0.101 | 1.16 | -7.67% (inactive) | -0.455 (inactive) | -6.8e-05 (inactive) |  | inactive | 11.5% (inactive) | 0.00537 (inactive) |  |  |  | 
20 | CC1(C)CC(=O)C2=C(C1)OC(N)=C(C#N)[C@@]21C(=O)N(CC(N)=O)c2ccccc21 | 375 | -8% (inactive) | -63.6% (inactive) | 114 | 0.0987 | 0.575 | -0.037 | -3.95% (inactive) | -0.464 (inactive) | -2e-05 (inactive) |  | inactive | -3.87% (inactive) | 0.00604 (inactive) |  |  |  | 
21 | CCCSc1nnc2n(C)c(=O)c3c4c(sc3n12)CCC4 | 376 | -2.9% (inactive) | -11.1% (inactive) | 83.1 | -0.271 | -0.0406 | 0.896 | 9.42% (inactive) | -0.501 (inactive) | -7.9e-05 (inactive) |  | inactive | 62% (active) | 0.00582 (inactive) |  |  |  | 
22 | Cc1cc(/C(O)=C2\C(=O)C(=O)N(CCN(C)C)C2c2ccncc2)ccc1OCc1ccccc1 (stereo not drawn) | 664 | -0.2% (inactive) | 9.6% (inactive) | 174 | -0.686 | 0.247 | -0.699 | 5.35% (inactive) | -0.481 (inactive) | -5.4e-05 (inactive) |  | inactive | 3.31% (inactive) | 0.00492 (inactive) |  |  |  | 
23 | CCC(C(=O)Nc1ncn[nH]1)(C(F)(F)F)C(F)(F)F | 692 | 5.8% (inactive) | -106% (inactive) | 171 | 0.655 | 0.101 | -0.238 | 7.93% (inactive) | -0.479 (inactive) | -4.9e-05 (inactive) |  | inactive | 27.8% (inactive) | 0.0062 (inactive) |  |  |  | 
24 | CC(=O)OCC(=O)[C@@]1(O)CC[C@H]2[C@@H]3CCC4=CC(=O)CC[C@]4(C)[C@H]3C(=O)C[C@@]21C |  |  | -92.4% (inactive) | 97.4 | -1.29 | -1.69 | 0.158 | 3.59% (inactive) | -0.477 (inactive) | -6.1e-05 (inactive) | 0.00575 (inactive) |  | 9.11% (inactive) and 28.9% (inactive) |  | 16.5% (inactive) | 99.5 | 3.98% (inactive) | 27.5% (inactive)
